Reference: PubChem BioAssay (Tox21)
Results filed as inconclusive are left out. Entries that show only a call come without a potency. Activity calls are given as the source filed them. Unless noted, calls come from the whole dose curve; as a rule, active = well fitted curve in the direction sought with a large enough effect in the repeat runs; inconclusive = weak or mixed curves; inactive = no such curve, though single readings can be large; an effect the other way counts as inactive or inconclusive.

What was measured:
[1] = target: Aryl hydrocarbon receptor (Homo sapiens) (UniProt P35869); assay: qHTS assay to identify small molecule that activate the aryl hydrocarbon receptor (AhR) signaling pathway (AID 743085); note: nearly all actives have a fitted effect of over 15% in size; note: potency is the fitted concentration of half-maximal effect;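 for activation: HG2L7.5c1 human HepG2 liver cells with stably integrated DRE-driven firefly reporter; series mostly up to about 70 µM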
Method in brief: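 Reporter assay in engineered HepG2 line HG2L7.5c1, whose plasmid carries twenty dioxin responsive elements upstream of firefly luciferase. Treatment lasted 24 h at 37C; ONE-Glo luminescence gauged induction.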

[2] = qHTS assay to identify small molecule that activate the aryl hydrocarbon receptor (AhR) signaling pathway - cell viability counter screen (AID 743086);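 note: HepG2 liver cells carrying the AhR DRE luciferase reporter; series mostly up to about 70 µM; nearly all actives have a fitted effect of over 45% in size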
Method in brief: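 Cytotoxicity counter screen: CellTiter-Fluor signal (30 min, 37 C) in 4000 HepG2 cells/well carrying the DRE-luciferase reporter, following 24 h compound exposure at 37 C.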

[3] = target: Peroxisome proliferator-activated receptor gamma (Homo sapiens) (UniProt P37231); assay: qHTS assay to identify small molecule agonists of the peroxisome proliferator-activated receptor gamma (PPARg) signaling pathway (AID 743094; active = well fitted activation curve with a large enough effect in the signal ratio in the repeat runs, not every such curve was filed as active; the % refers to the signal ratio; note: potency is the fitted concentration of half-maximal effect)
Method in brief: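 Beta-lactamase FRET fluorescence was the read-out after a 1 h room-temperature substrate step, following 17 h compound treatment at 37C of HEK293H cells expressing a UAS-driven bla reporter responsive to PPARg.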

[4] = target: Peroxisome proliferator-activated receptor gamma (Homo sapiens) (UniProt P37231); assay: qHTS assay to identify small molecule antagonists of the peroxisome proliferator-activated receptor gamma (PPARg) signaling pathway (AID 743191; calls by dose curve; note: series mostly up to about 63 µM; nearly all actives have a fitted effect of over 30% in size)
Method in brief: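 Beta-lactamase reporter under UAS control in HEK293H PPARg-bla cells; compound treatment 17 h at 37C. Read-out: fluorescence intensity after 1 h room-temperature incubation with LiveBLAzer B/G FRET substrate.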

[5] = qHTS assay to identify small molecule antagonists of the peroxisome proliferator-activated receptor gamma (PPARg) signaling pathway - cell viability counter screen (AID 743194); note: nearly all actives have a fitted effect of over 55% in size
Method in brief: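 Viability was measured as CellTiter-Glo luminescence in GeneBLAzer PPARg UAS-bla HEK293H cells. These cells had been exposed 17 h at 37 C to compounds together with rosiglitazone at 50 nM final, with the beta-lactamase readout taken in the same wells.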

[6] = qHTS assay for small molecule agonists of the antioxidant response element (ARE) signaling pathway (AID 743202; active = well fitted activation curve with a large enough effect in the signal ratio in the repeat runs, not every such curve was filed as active; the % refers to the signal ratio)
Method in brief: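 An ARE-responsive beta-lactamase gene stably integrated in HepG2 cells serves as reporter. After 5 h plating and 16 h compound incubation at 37 C, fluorescence of the B/G FRET substrate was measured.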

[7] = qHTS assay for small molecule agonists of the antioxidant response element (ARE) signaling pathway - cell viability counter screen (AID 743203; calls by dose curve; note: nearly all actives have a fitted effect of over 55% in size)
Method in brief: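 HepG2 cells carrying ARE-driven beta-lactamase; 2,000 cells/well; 5 hrs plating; compound pinned from DMSO; 16 hrs 37C/5% CO2; CellTiter-Glo added; 30 min RT; luminescence.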

[8] = qHTS assay for small molecule activators of the heat shock response signaling pathway - cell viability counter screen (AID 743209); note: nearly all actives have a fitted effect of over 50% in size
Method in brief: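 Luminescence from CellTiter-Glo, added after the beta-lactamase FRET read, gave the viability signal. Cells were HSE-bla HeLa treated with DMSO-dissolved compounds for 5 h at 37 C following overnight plating.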

[9] = qHTS assay for small molecule activators of the heat shock response signaling pathway (AID 743210; active = well fitted activation curve with a large enough effect in the signal ratio in the repeat runs, with a control signal flat, not every such curve was filed as active; the % refers to the signal ratio;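 note: HeLa cells with beta-lactamase reporter driven by heat shock elements; series mostly up to about 63 µM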)
Method in brief: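 In HSE-bla HeLa cells, 5 h compound incubation (37 C) precedes addition of LiveBLAzer B/G substrate; after 2.5 h at room temperature, fluorescence intensity indicates reporter induction.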

[10] = qHTS assay to identify small molecule agonists of the peroxisome proliferator-activated receptor delta (PPARd) signaling pathway - cell viability counter screen (AID 743211); note: nearly all actives have a fitted effect of over 55% in size
Method in brief: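 Multiplexed format: after the 2 h room-temperature LiveBLAzer B/G FRET step, CellTiter-Glo was added to the same wells. Luminescence after 30 min gave cell viability; compound exposure was 17 h at 37C.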

[11] = target: Peroxisome proliferator-activated receptor delta (Homo sapiens) (UniProt Q03181); assay: qHTS assay to identify small molecule agonists of the peroxisome proliferator-activated receptor delta (PPARd) signaling pathway (AID 743212; calls by dose curve)
Method in brief: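 HEK293H UAS-bla reporter cells, human PPARd system; compounds delivered in DMSO after 5 h plating, then at 37 C. Beta-lactamase FRET read, 2 h RT substrate step.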

[12] = qHTS assay to identify small molecule antagonists of the peroxisome proliferator-activated receptor delta (PPARd) signaling pathway - cell viability counter screen (AID 743213); note: nearly all actives have a fitted effect of over 50% in size
Method in brief: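 In this counter screen, HEK293H cells carrying a UAS-beta-lactamase reporter are co-treated with test compounds and 300 nM L165041 (final) for 17 h at 37 C; cell viability is quantified by CellTiter-Glo luminescence.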

[13] = target: Peroxisome proliferator-activated receptor delta (Homo sapiens) (UniProt Q03181); assay: qHTS assay to identify small molecule antagonists of the peroxisome proliferator-activated receptor delta (PPARd) signaling pathway (AID 743215; active = well fitted inhibition curve with a large enough effect in the signal ratio in the repeat runs, not every such curve was filed as active; the % refers to the signal ratio;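 note: cells stimulated with agonist L165041 at 300 nM final during compound exposure; series mostly up to about 62 µM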)
Method in brief: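 Read-out is beta-lactamase FRET fluorescence, measured 2 h after substrate addition at room temperature. Beforehand, UAS-bla HEK293H cells carrying the PPARd reporter were exposed to compounds with L165041 at 300 nM final for 17 h at 37 C.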

[14] = target: Bile acid receptor (Homo sapiens) (UniProt Q96RI1); assay: qHTS assay to identify small molecule antagonists of the farnesoid-X-receptor (FXR) signaling pathway (AID 743217; active = well fitted inhibition curve with a large enough effect in the signal ratio in the repeat runs, not every such curve was filed as active; the % refers to the signal ratio)
Method in brief: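 HEK 293T FXR-UAS-bla, 5000 cells/well; compound + CDCA 50 uM final; 16 h, 37 °C; B/G FRET substrate 2 h RT; fluorescence.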

[15] = qHTS assay to identify small molecule agonists of the farnesoid-X-receptor (FXR) signaling pathway - cell viability counter screen (AID 743218); note: nearly all actives have a fitted effect of over 45% in size
Method in brief: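 HEK 293T FXR-bla cells; 5 h pre-incubation, 16 h compound exposure at 37 C; LiveBLAzer substrate 2 h RT, then CellTiter-Glo 30 min RT, luminescence.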

[16] = target: Bile acid receptor (Homo sapiens) (UniProt Q96RI1); assay: qHTS assay to identify small molecule agonists of the farnesoid-X-receptor (FXR) signaling pathway (AID 743220; active = well fitted activation curve with a large enough effect in the signal ratio in the repeat runs, not every such curve was filed as active; the % refers to the signal ratio)
Method in brief: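 Beta-lactamase reporter under UAS control in GeneBLAzer FXR HEK 293T cells (5000/well) measured with LiveBLAzer FRET substrate after 2 h at room temperature. Compound exposure lasted 16 h at 37C.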

[17] = qHTS assay to identify small molecule antagonists of the farnesoid-X-receptor (FXR) signaling pathway - cell viability counter screen (AID 743221; active = well fitted cell-killing curve with a large enough effect in the repeat runs, not every such curve was filed as active; note: nearly all actives have a fitted effect of over 50% in size)
Method in brief: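 CellTiter-Glo, 30 min RT, luminescence; same wells as the LiveBLAzer FRET read. Cells: FXR-UAS-bla HEK 293T. Treatment: compound with chenodeoxycholic acid 50 uM final, 16 h at 37 C.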

[18] = target: Vitamin D3 receptor (Homo sapiens) (UniProt P11473); assay: qHTS assay to identify small molecule agonists of the vitamin D receptor (VDR) signaling pathway (AID 743222; calls by dose curve)
Method in brief: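 VDR-bla cells, 2,000/well; 4 h preincubation 37C; cpd (DMSO) 16 h; LiveBLAzer B/G substrate 2 h RT; fluorescence intensity read.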

[19] = target: Vitamin D3 receptor (Homo sapiens) (UniProt P11473); assay: qHTS assay to identify small molecule antagonists of the vitamin D receptor (VDR) signaling pathway (AID 743223; active = well fitted inhibition curve with a large enough effect in the signal ratio in the repeat runs, not every such curve was filed as active; the % refers to the signal ratio)
Method in brief: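 After VDR-bla cells are plated and left 4 h at 37C, DMSO-dissolved compounds and 3 nM (final) calcitriol agonist are added. Incubation continues 16 h at 37C; FRET beta-lactamase substrate then develops 2 h at room temperature.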

[20] = qHTS assay to identify small molecule agonists of the vitamin D receptor (VDR) signaling pathway - cell viability counter screen (AID 743224); note: series mostly up to about 63 µM; nearly all actives have a fitted effect of over 50% in size
Method in brief: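 Luminescence from CellTiter-Glo, read after 30 min at room temperature, reports viability of VDR-bla cells treated with compounds for 16 h at 37C in the wells used for the beta-lactamase FRET read.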

Chain of Peroxisome proliferator-activated receptor delta (Homo sapiens) (Q03181 whole entry, looked up): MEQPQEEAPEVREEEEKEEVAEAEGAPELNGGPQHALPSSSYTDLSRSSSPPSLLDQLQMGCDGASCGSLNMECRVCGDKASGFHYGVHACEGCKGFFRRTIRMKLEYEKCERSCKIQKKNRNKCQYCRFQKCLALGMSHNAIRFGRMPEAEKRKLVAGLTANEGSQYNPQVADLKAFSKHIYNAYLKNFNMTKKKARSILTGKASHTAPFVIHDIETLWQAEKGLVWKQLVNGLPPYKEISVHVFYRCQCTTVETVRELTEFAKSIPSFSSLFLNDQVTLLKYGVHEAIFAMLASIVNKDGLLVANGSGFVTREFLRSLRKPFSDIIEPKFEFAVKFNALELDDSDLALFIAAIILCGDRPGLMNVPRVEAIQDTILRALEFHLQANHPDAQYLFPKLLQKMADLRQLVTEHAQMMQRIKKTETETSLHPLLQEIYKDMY
Chain of Bile acid receptor (Homo sapiens) (Q96RI1 whole entry, looked up): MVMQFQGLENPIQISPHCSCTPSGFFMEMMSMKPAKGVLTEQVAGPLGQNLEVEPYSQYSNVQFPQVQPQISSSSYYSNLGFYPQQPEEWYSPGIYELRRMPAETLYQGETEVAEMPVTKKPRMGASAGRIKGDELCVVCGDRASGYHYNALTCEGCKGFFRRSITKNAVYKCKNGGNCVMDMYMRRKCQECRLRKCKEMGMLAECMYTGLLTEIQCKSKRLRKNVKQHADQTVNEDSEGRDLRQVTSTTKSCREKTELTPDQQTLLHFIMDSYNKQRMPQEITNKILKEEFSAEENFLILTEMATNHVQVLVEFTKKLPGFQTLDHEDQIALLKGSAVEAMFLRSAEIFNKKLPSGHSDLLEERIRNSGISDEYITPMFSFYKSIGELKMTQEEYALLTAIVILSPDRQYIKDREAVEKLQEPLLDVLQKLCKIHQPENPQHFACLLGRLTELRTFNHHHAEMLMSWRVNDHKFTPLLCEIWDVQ
Chain of Vitamin D3 receptor (Homo sapiens) (P11473 whole entry, looked up): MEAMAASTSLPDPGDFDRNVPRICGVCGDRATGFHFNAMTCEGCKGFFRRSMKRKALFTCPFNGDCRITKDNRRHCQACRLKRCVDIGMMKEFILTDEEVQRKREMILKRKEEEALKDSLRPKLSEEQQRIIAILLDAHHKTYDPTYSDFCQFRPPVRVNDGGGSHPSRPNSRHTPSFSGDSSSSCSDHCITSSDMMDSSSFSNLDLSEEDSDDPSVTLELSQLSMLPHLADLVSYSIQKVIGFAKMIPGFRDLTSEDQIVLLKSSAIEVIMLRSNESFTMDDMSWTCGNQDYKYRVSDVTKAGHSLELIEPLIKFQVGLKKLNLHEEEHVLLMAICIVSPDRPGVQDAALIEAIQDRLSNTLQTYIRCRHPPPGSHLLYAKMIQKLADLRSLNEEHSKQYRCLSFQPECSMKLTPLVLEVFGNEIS
Chain of Aryl hydrocarbon receptor (Homo sapiens) (P35869 whole entry, looked up): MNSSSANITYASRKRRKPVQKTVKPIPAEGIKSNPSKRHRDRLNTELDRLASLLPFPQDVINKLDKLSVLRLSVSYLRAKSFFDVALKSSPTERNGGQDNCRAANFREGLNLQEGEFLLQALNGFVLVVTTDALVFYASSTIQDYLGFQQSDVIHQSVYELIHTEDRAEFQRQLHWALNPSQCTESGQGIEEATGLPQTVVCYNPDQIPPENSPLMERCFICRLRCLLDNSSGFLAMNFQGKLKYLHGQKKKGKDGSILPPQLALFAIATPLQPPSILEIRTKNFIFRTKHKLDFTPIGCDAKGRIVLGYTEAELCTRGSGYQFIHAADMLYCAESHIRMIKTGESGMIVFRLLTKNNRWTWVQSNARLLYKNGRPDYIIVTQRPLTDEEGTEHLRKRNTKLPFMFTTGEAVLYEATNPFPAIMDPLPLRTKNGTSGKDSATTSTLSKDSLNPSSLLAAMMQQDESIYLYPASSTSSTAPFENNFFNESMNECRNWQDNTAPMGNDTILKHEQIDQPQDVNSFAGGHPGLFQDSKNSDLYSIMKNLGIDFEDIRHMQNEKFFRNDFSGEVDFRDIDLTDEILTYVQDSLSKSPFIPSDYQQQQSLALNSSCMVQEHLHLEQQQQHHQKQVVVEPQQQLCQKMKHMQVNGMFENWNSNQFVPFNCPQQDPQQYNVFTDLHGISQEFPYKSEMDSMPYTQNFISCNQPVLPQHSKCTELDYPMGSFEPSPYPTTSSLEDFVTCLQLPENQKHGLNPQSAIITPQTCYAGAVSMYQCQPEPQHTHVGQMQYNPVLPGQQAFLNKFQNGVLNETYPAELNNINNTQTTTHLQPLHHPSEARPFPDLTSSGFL
Chain of Peroxisome proliferator-activated receptor gamma (Homo sapiens) (P37231 whole entry, looked up): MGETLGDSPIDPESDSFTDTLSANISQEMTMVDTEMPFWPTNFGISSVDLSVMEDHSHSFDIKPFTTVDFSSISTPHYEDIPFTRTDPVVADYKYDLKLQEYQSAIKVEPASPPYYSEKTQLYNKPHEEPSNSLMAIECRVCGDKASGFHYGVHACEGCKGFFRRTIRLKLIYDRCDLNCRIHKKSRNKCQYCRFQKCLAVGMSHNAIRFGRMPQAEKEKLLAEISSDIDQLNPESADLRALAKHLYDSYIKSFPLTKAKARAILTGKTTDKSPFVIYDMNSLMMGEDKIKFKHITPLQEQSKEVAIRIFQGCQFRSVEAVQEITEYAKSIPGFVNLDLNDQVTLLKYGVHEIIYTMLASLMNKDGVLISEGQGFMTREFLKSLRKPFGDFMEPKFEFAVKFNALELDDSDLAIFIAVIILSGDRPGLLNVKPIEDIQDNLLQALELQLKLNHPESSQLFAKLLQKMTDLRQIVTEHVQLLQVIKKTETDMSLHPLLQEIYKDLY

SMILES	Potency [1]	outcome [2]	Potency [3]	Potency [4]	Potency [5]	Potency [6]	Potency [7]	outcome [8]	Potency [9]	Potency [10]	outcome [11]	Potency [12]	outcome [13]	outcome [14]	Potency [15]	outcome [16]	outcome [17]	outcome [18]	outcome [19]	Potency [20]
COc1cc(C)ccc1C(C)C	inactive	inactive	inactive	inactive	inactive	inactive	inactive	inactive	inactive	inactive	inactive	inactive	inactive	inactive	inactive	inactive	inactive	inactive	inactive	
CCN[C@H]1CN(CCCOC)S(=O)(=O)c2sc(S(N)(=O)=O)cc21	inactive	inactive	inactive	inactive	inactive	inactive	inactive	inactive	inactive	inactive	inactive	inactive	inactive		inactive		inactive	inactive	inactive	inactive
C=CCCC=C	inactive	inactive	inactive	inactive	inactive	inactive	inactive	inactive		inactive					inactive	inactive	inactive			
Nc1cccc(S(=O)(=O)O)c1	inactive	inactive	inactive	inactive	inactive	inactive		inactive	inactive	inactive	inactive	inactive	inactive		inactive		inactive	inactive		inactive
N#Cc1ccc(C(c2ccc(C#N)cc2)n2cncn2)cc1	inactive	inactive	inactive	inactive		inactive	inactive	inactive	inactive	inactive		inactive	inactive	inactive	inactive	inactive	inactive		inactive	
C[C@@H]1CN(c2c(F)c(F)c3c(=O)c(C(=O)O)cn(C4CC4)c3c2F)C[C@H](C)N1	inactive	inactive	inactive	inactive	inactive		inactive		inactive	inactive	inactive	inactive	inactive		inactive	inactive	inactive	inactive	inactive	inactive
COc1cc2c(cc1N)oc1ccccc12	31.3 µM (active)	inactive	inactive	inactive		inactive	inactive	inactive						inactive		inactive	inactive		inactive	
CC/C=C\CCOC(=O)CCCCC	inactive	inactive	inactive	inactive	inactive		inactive	inactive	inactive	inactive		inactive			inactive		inactive			inactive
CCCNC(C)(C)COC(=O)c1ccccc1	inactive	inactive	0.338 µM (active)		inactive	inactive	inactive	inactive	inactive	inactive	inactive	inactive	inactive		inactive		inactive		inactive	inactive
